In ChEMBL document CHEMBL3988442, “University of Dundee, Small-Polar-MMV Screening Library” (2021):
About 13,000 (27%) of roughly 48,000 compounds showed an effect of 50% or more. Some of the results follow.

What follows are compounds tested on Wolbachia pipientis (assay: Anti-Wolbachia Cell-Based Screen). Conditions: 5 µM.
Type: functional
Design: scale not given: in the data most compounds retested in dose-response had high values

Row | SMILES | Percent Effect [%]
1 | O=C(Cc1ccsc1)NCC1OCCc2cn(CC3CC3)nc21 (stereo not drawn) | -4.734
2 | c1cnn(CC2CN(CC3CCCC3)CCO2)c1 (stereo not drawn) | 7.004
3 | Cc1cccc(-n2nc(CC(C)C)nc2CS(C)(=O)=O)c1 | 2.26
4 | CN(Cc1ccco1)Cc1cnc2n1CCN(c1ncccn1)CC2.O=C(O)C(F)(F)F | 6.885
5 | CC(C)c1noc(CN2CCN(C(=O)c3cccc(F)c3)CC2)n1 | 101.9
6 | CC(NC(=O)N1CCN(CCc2ccccc2)CC1)c1nncn1C (stereo not drawn) | -0.7448
7 | Cc1nc(CN2C(=O)CCC23CCN(Cc2ccccn2)CC3)cs1.O=C(O)C(F)(F)F.O=C(O)C(F)(F)F | 113.7
8 | COc1cccn(CC(=O)N(C)CCCOc2c(C)cccc2C)c1=O | -81.04
9 | CCNC(=O)CCC(=O)N1CCC(Oc2cc(C)ccc2C)CC1 | 108
10 | CCn1c(N)nc2cc(C(=O)N3CCC(N4CCCC4)CC3)cnc21 | -1.571
11 | N[C@@H]1c2ccccc2C2(CCN(C(=O)c3ccc(=O)[nH]c3)CC2)[C@H]1O | 2.656
12 | CCOCC(=O)NC1(c2cccc(Br)c2)CC1 | -23.15
13 | O=C(CC1CCCC1)N1C[C@H](Oc2cccnc2)[C@H]2OCCC[C@H]21.O=C(O)C(F)(F)F | 105.6
14 | O=C(Cc1cc(-c2ccc3c(c2)OCO3)on1)NC1CCCC1 | -5.202
15 | Cc1nc(C)n(CC2CN(CCc3ccccc3Cl)CCO2)n1 (stereo not drawn) | -35.87
16 | CCN(CCSc1ccccc1)C(=O)c1cn([C@H]2CC[C@@H](N)CC2)nn1 | -3.362
17 | Cc1ccc(SCCN(C)C(=O)c2cn(CCN)nn2)cc1 | 1.127
18 | CC(=O)N1CCC(C(=O)NCCN2CCCCC2)CC1 | 12.8
19 | Cn1cc(C[C@H]2[C@H](N3CCOCC3)CCN2C2CCOCC2)cn1.O=C(O)C(F)(F)F.O=C(O)C(F)(F)F | -4.511
20 | CN1CCCN(S(C)(=O)=O)c2cc(F)ccc21 | -11.53
21 | CCOC(=O)NC(CNC(=O)c1cccnc1SC)CC(C)C (stereo not drawn) | -1.757
22 | Cc1nc(CN(C)CC2CCCN2c2cccnn2)nc2ccccc12 (stereo not drawn) | 6.947
23 | Cc1noc(NC(=O)c2ccc(C)c(F)c2)n1 | 6.644
24 | Cc1nc(CN(C)C2CCN(Cc3cnc(C)s3)C2)no1 (stereo not drawn) | 106.5
25 | CN1C(=O)COc2ccc(C(=O)Cn3cnc4ccccc4c3=O)cc21 | 102.3
26 | Cc1cc(CN2CCc3nc(N4CCOCC4)nc(O)c3CC2)c(C)s1 | 112.9

Row | SMILES | Percent Effect [%]
27 | Cc1c(C(C)NC2CCN(C(C)C)CC2)cnn1-c1ccc(F)cc1F (stereo not drawn) | -0.2198
28 | CSCc1ccc(CNCCN2CCOCC2)o1 | -4.251
29 | Cc1noc(C)c1S(=O)(=O)N1C[C@@H](C(=O)O)[C@H](c2ccccn2)C1 | -14.24
30 | COc1ccc(C)cc1CN1CCN(Cc2nccn2C)C(C)C1 (stereo not drawn) | -12.47
31 | Cc1nc(C)n(C2CCCN(C(=O)c3cc(C(N)=O)cs3)C2)n1 (stereo not drawn) | 0.8263
32 | CC1CN(c2ncccc2C(=O)N[C@@H]2CCCc3ccccc32)CCN1 (stereo partly drawn) | 127.7
33 | O=C(NCc1ccc(F)cc1F)C(c1cccnc1)N1CCOCC1 (stereo not drawn) | -3.204
34 | Cc1ncncc1C(=O)N1CCCN(Cc2cnn(C(C)C)c2)CC1 | -23.75
35 | CC[C@H](CO)NC(=O)c1coc(COc2ccccc2F)n1 | -31.99
36 | CNC(=O)Cn1nnc(-c2cc3ccccc3o2)n1 | -5.513
37 | CC(C)CN1CC2(CCN(C(=O)C3CNC(=O)N3)CC2)CC1=O (stereo not drawn) | -19.59
38 | CN(C)[C@H]1CCN(c2nc(C(C)(C)C)nc3c2cnn3C)C1 | -2.508
39 | CCCc1nc(CN2CCCC2Cn2cccn2)cs1 (stereo not drawn) | -10.42
40 | COCCC(=O)N1CCC2(CCN(Cc3cccc(F)c3)CC2)C1.O=C(O)C(F)(F)F | -14.27
41 | CC(Cc1cnccn1)NC(=O)COc1ccc(F)cc1F (stereo not drawn) | 0.5787
42 | CC1COc2ccccc2N1C(=O)c1ccc(=O)n(C)c1 (stereo not drawn) | -18.38
43 | CC1(C)OC(=O)N(CCCOc2ccc(F)cc2)C1=O | 96.74
44 | NC(=O)CN(CC(=O)NCc1cccc(Cl)c1)C1CCCC1 | 3.155
45 | CC(Oc1ccc(C(=O)NCCNS(C)(=O)=O)cn1)c1ccccc1 (stereo not drawn) | 12.3
46 | O=C1CCC2(CCCN(C(=O)c3cnccn3)CC2)N1 (stereo not drawn) | -28.51
47 | Cc1ccccc1-c1noc(CN2CCC(c3ccn[nH]3)CC2)n1 | -44.64
48 | CC(C)(C)Oc1ccncc1NCc1cscn1 | -14.11
49 | CN(Cc1cnccn1)C(=O)Nc1cc(F)cc(N2CCCC2)c1 | 16.17
50 | CCC(CC)NC(=O)CN1CCN(C(=O)N(C)C)CC1 | 29.72
51 | CC(CNC(=O)c1ccc(=O)[nH]n1)N1CCc2ccccc21 (stereo not drawn) | 114.6
52 | CCc1c(O)nc(SCC(=O)N(CC)CC)n(C(C)CC)c1=O (stereo not drawn) | -0.2531

Row | SMILES | Percent Effect [%]
53 | CC(C)N1CC[C@H]2[C@H](C[C@@H](Cn3cncn3)N2c2nccs2)C1.O=C(O)C(F)(F)F.O=C(O)C(F)(F)F | 110.1
54 | CC(C)(C)c1cn(C2CCN(C(=O)c3cnccn3)CC2)nn1 | -4.102
55 | COc1ccc(CN2C[C@@H]3COC[C@]3(CN(C)C)C2)cc1.O=C(O)C(F)(F)F.O=C(O)C(F)(F)F | 3.897
56 | COCC(=O)N1CCC(Oc2cccc(C)c2)CC1 | 14.96
57 | Cc1ccc(S(=O)(=O)NC(=O)COc2ccc(CC#N)cc2)s1 | -2.544
58 | CNC(=O)c1cccc(C2CNCCN2C)c1 (stereo not drawn) | -21.17
59 | CS(=O)(=O)N1CCO[C@@H]2CN(C(=O)C3CC(F)(F)C3)C[C@@H]2C1 | 99.59
60 | CN(C)c1ncnc2c1CCN(CC1CCOCC1)CC2.O=C(O)C(F)(F)F | -9.241
61 | NC(=O)CCC1CCCN(Cc2cnc(N3CCCCC3)nc2)C1 (stereo not drawn) | 104.2
62 | CN(C)CC(=O)N1CCC2(CC1)CN(Cc1cccnc1)C(=O)CO2 | 109.2
63 | Cc1nsc(NC(=O)NC2CCN(C)CC2)n1 | -30.6
64 | CC(=O)N1CCC(Cc2nccnc2-c2ccnn2C)CC1 | 105.5
65 | CN(Cc1cccnc1)C1CC2(CCN(c3ncccn3)CC2)C1.O=C(O)C(F)(F)F.O=C(O)C(F)(F)F | 96.99
66 | CCC(C)(NCc1nnc(C(C)(C)C)o1)c1nccs1 (stereo not drawn) | -1.916
67 | CC(=O)Nc1ccc(CNC2CCCSC2)cc1 (stereo not drawn) | -9.842
68 | O=C(C1CCS(=O)(=O)C1)N1CCN(c2cnccn2)CC1 (stereo not drawn) | -8.289
69 | NC(=O)C1(c2cnccn2)CCCN1Cc1cc2ccccc2o1 (stereo not drawn) | -3.809
70 | O=C(Cc1ccccc1)N1CCC(c2nnc(-c3ccccn3)o2)CC1 | 100.4
71 | O=C(Nc1ncc[nH]1)c1cc(-c2cccnc2)n[nH]1 | 118.3
72 | Cc1ncsc1CCN(C)C(=O)c1ccc(Cn2cnnn2)cc1 | -0.04633
73 | COc1cccc(C(=O)NCc2ccccc2S(=O)(=O)N(C)CCO)c1 | 1.796
74 | Cc1cnc(CN(C)C2CCCN(c3cccnn3)C2)cn1 (stereo not drawn) | 107
75 | CCn1nccc1CN(C)C(=O)Cn1nc(C)c(C)c1C | 98.15
76 | Cc1ccc(CN2CCCC3(COCCN(Cc4c[nH]nn4)C3)C2)o1.O=C(O)C(F)(F)F.O=C(O)C(F)(F)F (stereo not drawn) | -14.33
77 | O=C(CCCNC(=O)Nc1ccc(F)cc1)Nc1cn[nH]c1 | -3.689
78 | Cc1c(I)cccc1C(=O)NCC1(CO)CC1 | -20.46

Row | SMILES | Percent Effect [%]
79 | CCc1c(C)nn(C)c1NC(=O)N1CCCOC(Cn2cccn2)C1 (stereo not drawn) | -2.471
80 | Cc1cc(C)n(NC(=O)c2ccc(Cl)cc2Cl)c(=O)c1 | 111.9
81 | CN(C)C(=O)N1CC2(CCNCC2)c2cc(F)ccc21.O=C(O)C(F)(F)F | 2.852
82 | CC(=O)c1ccc(CN2C[C@@H](CN3CCC(O)CC3)[C@@H](CO)C2)cc1 | -12.65
83 | COc1ccc2c(c1)C(=O)N(C)C1(CCN(CC=C(C)C)CC1)N2 | -3.399
84 | Cn1nc2c(cc1=O)CN(CC(=O)Nc1cc(C(C)(C)C)no1)CC2 | 4.087
85 | CN(Cc1ccno1)c1nc(C2CCCC2)nc2c1cnn2C | 93.91
86 | CC(C)Oc1ncccc1CNC(=O)NC1CCOc2ccccc21 (stereo not drawn) | 99.58
87 | CC(C)(C)c1cnc(CN2CCC(c3ccnn3CCO)CC2)o1 | -7.147
88 | Cc1cc(C(=O)N2C[C@@H]3CN(S(C)(=O)=O)CCO[C@@H]3C2)c(C)o1 | -7.965
89 | Cc1nccc(-c2cccc(NCC(=O)N3CCc4sccc4C3)c2)n1 | -3.121
90 | Cc1nc(CN(C)C(=O)Nc2cccc(C)c2C)no1 | 98.94
91 | Cl.Cl.OC(CN1CCN(Cc2cc(F)cc(F)c2)CC1)C1CC1 (stereo not drawn) | -3.47
92 | COC(=O)Cn1nc(-c2ccccc2F)ccc1=O | 121.8
93 | Cc1ccccc1N1CCN(C(=O)c2cnc(C3CC3)nc2)C(C)C1 (stereo not drawn) | -6.259
94 | O=C(C1CCCC1)N1CCCC([C@@H]2C[C@H](C(F)F)n3ncnc3N2)C1 (stereo partly drawn) | 108.9
95 | Cc1cccc(CN2C(=O)CCC23CCN(C(=O)NC(C)C)CC3)n1.O=C(O)C(F)(F)F | 107.8
96 | O=C(O)C(F)(F)F.c1ccc(N2CCOC3(CCCN(c4nncs4)C3)C2)nc1 (stereo not drawn) | -13.18
97 | COc1ncnc2c1CCN(Cc1cccs1)CC2.O=C(O)C(F)(F)F | -7.322
98 | CN(C)CCN1CCO[C@H]2CCN(C(=O)c3cccs3)CC[C@@H]21.O=C(O)C(F)(F)F.O=C(O)C(F)(F)F | -1.673
99 | CN(CC1COc2ccccc2O1)C(=O)NCCCn1ccnc1 (stereo not drawn) | -8.094
100 | Oc1cccc(-c2cc(C3CCN(Cc4cncnc4)C3)ccn2)c1 (stereo not drawn) | -2.47
101 | COc1ccc(C(C)NCc2nnc(C)s2)cc1F (stereo not drawn) | -18.95
102 | Cc1cnc(CN2CCN(C(C)c3nc(C4CC4)no3)CC2)cn1 (stereo not drawn) | 13.95
103 | CC(C)(O)CCc1cccc(C(=O)N2CCC3(CCOCC3)CC2)c1 | -3.198
